Data on 19 compounds can be found in the supplement of paper PMC10127200.

Where a name gives a salt, the structure may show the parent alone.

Holding throughout (experiment): Euclidean distance of Cell Painting phenotypic profile (signed KS, 77 features) to DMSO centroid (dimensionless distance); 5 or 10 uM (library dependent); higher = stronger phenotypic change vs DMSO (phenoactivity)
Holding throughout (details): 48 h

One experiment concerns 786-O. The essentials:
(§1)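 Library compounds were applied at 10 or 5 uM, depending on the library, with 0.1% DMSO final, for 48 h to five cancer lines and a healthy fibroblast line. After staining, cells were imaged confocally at 20X across 9 fields per well, and Harmony extracted 77 features, each scored as a signed Kolmogorov-Smirnov statistic against vehicle wells on the same plate. Phenoactivity is the Euclidean distance between each profile and the median vehicle profile, with profiles first plate-position corrected, correlation-weighted and averaged over replicates at the top dose.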

The subject of the next experiment is A549. Summed up: as §1
Another experiment deals with DU145. Summed up:
as §1

The subject of the next experiment is FB. The essentials:
as §1

The subject of the next experiment is HEPG2. The essentials: as §1
The next experiment deals with OVCAR4. The essentials: as §1

For `COc1ccc(-c2cc3c(C)nc(N)nc3n([C@H]3CC[C@H](OCCO)CC3)c2=O)cn1`, the Euclidean distance was found to be 4.94 in the experiment on 786-O; 3.33 with A549; 2.31 in the experiment with DU145; 4.31 in the experiment with FB; 2.12 in the experiment with HEPG2; 3.03 with OVCAR4.
Regarding `O=C(O)c1cn(C2CC2)c2cc(N3CCNCC3)c(F)cc2c1=O` [Ciprofloxacin hydrochloride hydrate], the Euclidean distance is 1.39 in the experiment on 786-O; 0.835 in the experiment with A549; 0.784 in the experiment with DU145; 1.29 in the experiment on FB; 0.735 in the experiment with HEPG2; 1.87 with OVCAR4.
For the compound `CO[C@H]1O[C@@H]2O[C@@]3(C)CC[C@H]4[C@H](C)CC[C@@H]([C@H]1C)[C@@]24OO3` [Artemether], the Euclidean distance amounted to 1.43 in the experiment on 786-O; 1.11 with A549; 0.712 with DU145; 1.28 with FB; 0.672 in the experiment on HEPG2; 1.26 in the experiment on OVCAR4.
`NCC[C@H](O)C(=O)N[C@@H]1C[C@H](N)[C@@H](O[C@H]2O[C@H](CN)[C@@H](O)[C@H](O)[C@H]2O)[C@H](O)[C@H]1O[C@H]1O[C@H](CO)[C@@H](O)[C@H](N)[C@H]1O` [Amikacin hydrate]: the Euclidean distance stood at 1.52 with 786-O; 1.1 with A549; 0.584 in the experiment on DU145; 1.08 with FB; 1.29 with HEPG2; 1.07 in the experiment with OVCAR4.
As to `CC(C)(O)CC[C@@H](O)[C@](C)(O)[C@H]1CC[C@@]2(O)C3=CC(=O)[C@@H]4C[C@@H](O)[C@@H](O)C[C@]4(C)[C@H]3CC[C@]12C` [20-Hydroxyecdysone], the Euclidean distance with 786-O worked out at 0.539; with A549, 1.05; in the experiment on DU145, 1.19; in the experiment on FB, 1.28; with HEPG2, 1.06; with OVCAR4, 1.08.
With `Nc1ccn([C@@H]2O[C@H](CO)[C@@H](O)[C@@H]2O)c(=O)n1` [Cytarabine hydrochloride], the Euclidean distance is 3.21 with 786-O; 3.25 with A549; 2.45 with DU145; 2.97 in the experiment with FB; 2.73 with HEPG2; 3.43 in the experiment on OVCAR4.
As for `O=C(OCC(O)CO)c1ccccc1Nc1ccnc2cc(Cl)ccc12` (centres undefined) [Glafenine HCl], the Euclidean distance with 786-O turned out to be 1.07; in the experiment with A549 it was 0.79; in the experiment with DU145, 0.824; in the experiment with FB, 1.52; in the experiment on HEPG2, 0.968; in the experiment with OVCAR4, 1.04.
Regarding `CNC(=O)c1ccc(N2C(=S)N(c3ccc(C#N)c(C(F)(F)F)c3)C(=O)C2(C)C)cc1F` [Enzalutamide (MDV3100)], the Euclidean distance in the experiment on 786-O is 0.957; in the experiment with A549 it was 1.37; with DU145 it was 1.2; in the experiment with FB, 1.38; in the experiment with HEPG2 it was 0.965; in the experiment with OVCAR4, 1.18.
For the compound `CC1=C(CC(=O)O)c2cc(F)ccc2/C1=C\c1ccc([S+](C)[O-])cc1` (centres undefined) [Sulindac], the Euclidean distance in the experiment with 786-O worked out at 0.824; in the experiment on A549, 0.664; with DU145 it was 0.975; in the experiment with FB, 0.812; with HEPG2, 1.5; with OVCAR4 it was 1.26.
Regarding `COc1cc2c(cc1-c1c(C)noc1C)ncc1[nH]c(=O)n([C@H](C)c3ccccn3)c12`, the Euclidean distance in the experiment with 786-O was found to be 2.62; in the experiment on A549 it was 2.24; with DU145, 1.84; in the experiment on FB it was 3.75; in the experiment on HEPG2 it was 1.77; with OVCAR4 it was 2.03.
`Cc1cc(-c2ccccc2)nnc1NCCN1CCOCC1` [Minaprine dihydrochloride]: the Euclidean distance with 786-O worked out at 0.893; in the experiment with A549 it was 1.02; in the experiment on DU145, 0.918; in the experiment on FB, 1.32; in the experiment on HEPG2, 0.555; in the experiment with OVCAR4, 1.06.
For `O=C(O)Cc1ccccc1Nc1c(Cl)cccc1Cl` [Diclofenac acid], the Euclidean distance with 786-O was determined as 0.971; with A549, 0.349; with DU145 it was 2.62; in the experiment with FB, 0.749; in the experiment with HEPG2, 0.668; in the experiment with OVCAR4 it was 0.711.
On to `N#C/C(=C1/SC[C@@H](c2ccc(Cl)cc2Cl)S1)n1ccnc1` [Luliconazole], for which the Euclidean distance is 1.47 in the experiment with 786-O; 1.03 in the experiment on A549; 0.686 in the experiment on DU145; 1.08 in the experiment with FB; 0.589 with HEPG2; 1.1 with OVCAR4.
Consider `COC(=O)N(C)c1c(N)nc(-c2nn(Cc3ccccc3F)c3ncccc23)nc1N` [Riociguat (BAY 63-2521)], for which the Euclidean distance amounted to 1.1 in the experiment with 786-O; 0.74 in the experiment on A549; 0.825 in the experiment on DU145; 1.34 in the experiment with FB; 0.598 with HEPG2; 0.876 in the experiment on OVCAR4.
`O=C(NCCN1CCOCC1)Nc1nc2ccc(Sc3nnc4ccc(-c5ccc(F)cc5)nn34)cc2s1`: the Euclidean distance stood at 1.21 with 786-O; 1.01 in the experiment with A549; 1.2 in the experiment with DU145; 1.23 with FB; 0.646 in the experiment on HEPG2; 1.15 in the experiment on OVCAR4.
For the compound `CCN(Cc1ccncc1)C(=O)C(CO)c1ccccc1` (centres undefined) [Tropicamide], the Euclidean distance is 1.11 in the experiment on 786-O; 1.27 in the experiment on A549; 1.8 with DU145; 1.01 with FB; 0.684 in the experiment with HEPG2; 1.3 in the experiment on OVCAR4.
For the compound `CC(C)OC(=O)CCC/C=C\C[C@@H]1[C@@H](/C=C/C(F)(F)COc2ccccc2)[C@H](O)C[C@@H]1O` [Tafluprost], the Euclidean distance with 786-O was determined as 1.72; in the experiment with A549, 1.49; in the experiment on DU145, 0.876; in the experiment with FB, 1.25; in the experiment on HEPG2 it was 0.711; with OVCAR4, 0.833.
With `CC(=O)Nc1nc2c(Oc3cc(-c4ccc(C(F)(F)F)cc4)ncn3)cccc2s1`, the Euclidean distance in the experiment on 786-O stood at 0.826; in the experiment with A549 it was 0.619; in the experiment on DU145, 0.706; in the experiment on FB, 0.556; with HEPG2, 0.84; with OVCAR4 it was 0.981.
As for `CC(C)(C)NS(=O)(=O)c1cncc(-c2cc(F)c3nc(N)nn3c2)c1`, the Euclidean distance in the experiment on 786-O turned out to be 0.676; with A549, 0.836; with DU145 it was 1.2; in the experiment with FB it was 1.61; with HEPG2, 0.94; in the experiment on OVCAR4, 1.09.
